Compounds with a hit are over-represented: about 7.8% of the library has one in this group of screens.
HCV inh = blocks hepatitis C virus; Potency, µM (titrated, usually from 41.8 µM), usual class: inhibitors; hit rate 3.4% among 340,000; Huh7.5.1 HCVcc-Cre infection, luciferase reporter, 44 h; active = well fitted inhibition curve with a large enough effect; inconclusive = small, poorly fitted or top-dose-only effect, or another doubt; inactive = no such curve, though single readings can be large or run the other way
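Antiviral activity was scored by luciferase reporter output from cells infected with HCVcc-Cre (~0.5 moi) in presence of compound, 44 h infection period, cells seeded 1,000/well 4 h prior.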
Marburg entry inh = Marburg virus entry inhibition; Marburg virus pseudotyped entry inhibition, cell reporter; Potency, µM (series often up to 37.8 µM), usual class: inhibitors; hit rate 1.8% among 300,000; AID 540276; calls by dose curve; tested in HEK293 cells
Vaccinia Venus = inhibitors of vaccinia virus (Venus reporter) | Vaccinia virus Venus reporter expression, fluorescence | Potency, µM (top dose mostly 36.5 µM), actives largely listed as inhibitors | hit rate 0.46% among 330,000; calls by dose curve; tested in A549 cells; also: nearly all actives have a fitted effect of over 30% in size
HCMV antiviral = inhibitors of human cytomegalovirus | HFF cells, HCMV-luciferase reporter, 72 h; hits give low values | hit rate 4.5% among 410,000 | activity change, negative = inhibition, % at 57.5 µM; in the data active = activity change below about -60%; inconclusive = no clear call, values can overlap the other calls; inactive = above about -39%
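Screen run at 2 compound doses on HFFs infected with reporter HCMV, MOI 1 PFU/cell. Luciferase activity from cell lysates at 72 h post infection gave inhibition relative to buffer-only and Salinomycin wells.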
VACV mCherry inh = inhibitors of vaccinia virus infection (mCherry reporter signal). hit rate 0.63% among 310,000. AID 720579. Vaccinia virus mCherry reporter infection, fluorescence. Potency, µM (top dose mostly 36.5 µM), usual class: inhibitors; calls by dose curve; tested in A549 cells; also: nearly all actives have a fitted effect of over 35% in size
LASV entry inh = Lassa virus entry inhibition | Lassa virus pseudotype entry inhibition, cell reporter | Potency, µM (titrated, usually from 37.9 µM), actives largely listed as inhibitors | hit rate 1.2% among 300,000 | AID 540256; calls by dose curve; tested in HEK293 cells; also: nearly all actives have a fitted effect of over 50% in size
Of the large screens only hits and unclear results are named; the others gave an inactive call; ! = repeats disagree.

O=C(Cc1csc(N2CCOCC2)n1)N/N=C/c1ccc(Cl)cc1Cl	HCV inh 11.2µM, Marburg entry inh inconclusive, LASV entry inh inconclusive (no result: Vaccinia Venus, VACV mCherry inh)
CCOc1ccccc1OCC(=O)Nc1nnc(COC)s1	HCMV antiviral -102.2 (no result: Vaccinia Venus, VACV mCherry inh)
CC(C)CNC(=O)c1cc([N+](=O)[O-])ccc1N1CCOCC1	none
CCOC(=O)Cn1cc(C(=O)c2cccs2)c2ccccc21	HCV inh 8.9µM, Marburg entry inh inconclusive
Cc1ccc(NC(=O)c2cc(C)n(-c3ccccc3)c2C)cc1	HCV inh inconclusive, Marburg entry inh 2.2µM, HCMV antiviral -93, LASV entry inh 2.8µM
CC(=O)c1ccc(N2CCN(S(=O)(=O)c3ccc(-c4cc(C(F)(F)F)on4)s3)CC2)cc1	none (no result: HCV inh, Marburg entry inh)
O=C1CC(c2nnc(Cc3ccc(F)cc3Cl)o2)CN1c1ccccc1 (stereo not drawn)	none (no result: HCV inh)
COc1ccc(-c2cc(C(F)(F)F)nc(SCC(=O)Nc3ccc(C(C)=O)cc3)n2)cc1	Marburg entry inh inconclusive (no result: HCV inh)
COC(=O)[C@@H]1CCCN1C(=O)c1cnn(-c2nccc(-c3cc(C)sc3C)n2)c1C1CC1	none (no result: HCV inh, Marburg entry inh, HCMV antiviral, LASV entry inh)
O=C(Cc1csc(Nc2nc(=S)[nH]c3ccccc23)n1)NCc1cccc(Cl)c1	HCV inh inconclusive, Marburg entry inh inconclusive (no result: Vaccinia Venus, VACV mCherry inh)
Cc1cccc(-n2ncc3c2CCCC3NC(=O)c2ccncc2)c1C (stereo not drawn)	HCMV antiviral -79 (no result: HCV inh, Marburg entry inh, LASV entry inh)
CC1CCCC(C)N1C(=O)Cn1c(SCC(=O)NCc2ccc3c(c2)OCO3)nc2ccccc21 (stereo not drawn)	HCMV antiviral -68
COc1ccc(-c2ccc(=O)n(CC(=O)Nc3cc(OC)ccc3OC)n2)cc1	none (no result: HCV inh, Marburg entry inh)
O=c1c2ccccc2sc2ccc(C#CC3(O)CCCCC3)cc12	HCV inh inconclusive, Vaccinia Venus inconclusive, HCMV antiviral -100 (no result: Marburg entry inh, LASV entry inh)
Cc1cc(Nc2cccc([N+](=O)[O-])c2)n2c(nc3ccccc32)c1C#N	HCV inh 6.3µM, Marburg entry inh 3.2µM, Vaccinia Venus inconclusive, HCMV antiviral -100, VACV mCherry inh inconclusive, LASV entry inh 6.3µM
CC(C)N[C@@H](C)Cc1ccc(I)cc1	Marburg entry inh 16µM (no result: HCV inh, Vaccinia Venus, HCMV antiviral, VACV mCherry inh, LASV entry inh)
COc1cccc(CNC(=O)[C@@H]2[C@@H](CO)[C@@H]3Cn4c(ccc(-c5cncnc5)c4=O)[C@H]2N3C(C)=O)c1	HCMV antiviral -101 (no result: HCV inh, Marburg entry inh, Vaccinia Venus, VACV mCherry inh, LASV entry inh)
O=C(CCC1CCCN(C(=O)CCN2CCCCC2=O)C1)NCc1ccccc1F (stereo not drawn)	HCMV antiviral -105
CCOC(=O)[C@]12Cc3c(cc(OC)c(OC)c3OC)[C@H]1N(C(C)C)C(=O)c1cc(OC)ccc12	Vaccinia Venus inconclusive, HCMV antiviral -99.6, VACV mCherry inh inconclusive (no result: HCV inh, Marburg entry inh, LASV entry inh)
CSc1ccc(C(=O)c2[nH]c(=O)[nH]c2C)cc1	HCV inh 6.3µM!, Marburg entry inh inconclusive
Cc1c(C)c2ccc(OCC(=O)Nc3ccccn3)c(C)c2oc1=O	HCMV antiviral -84.5 (no result: Marburg entry inh, Vaccinia Venus, VACV mCherry inh, LASV entry inh)
Cc1cccc(-n2ncc3c2CCCC3NC(=O)c2cccs2)c1C (stereo not drawn)	HCMV antiviral -75, VACV mCherry inh inconclusive (no result: HCV inh, Marburg entry inh, LASV entry inh)
COc1cnc(-c2ccccn2)nc1NC(C)C	HCV inh inconclusive, Marburg entry inh 11µM, Vaccinia Venus inconclusive, HCMV antiviral -101, VACV mCherry inh 4.5µM, LASV entry inh inconclusive
CCOC(=O)[C@]12Cc3cc(Cl)ccc3[C@H]1N(C(C)C)C(=O)c1ccccc12	Vaccinia Venus inconclusive, HCMV antiviral -98.5, VACV mCherry inh inconclusive (no result: HCV inh, Marburg entry inh, LASV entry inh)
Cc1cc(-c2nc3ccccc3s2)ccc1N	Marburg entry inh inconclusive, LASV entry inh 3.5µM
COc1ccccc1-c1cc(C(F)(F)F)nc(S(=O)(=O)CCCC(=O)Nc2ccc(F)c(Cl)c2)n1	none (no result: HCV inh)
COc1cc(/C=N/NC(=O)CCN2CCN(C(c3ccccc3)c3ccccc3)CC2)ccc1O	HCV inh 4.47µM, Marburg entry inh inconclusive
Cc1ccc(N2C(=O)CSC23C(=O)N(CC(=O)NCc2ccccc2)c2ccccc23)cc1 (stereo not drawn)	none (no result: HCV inh, Marburg entry inh)
CCCC(=O)NC(c1ccccc1)c1ccc2cccnc2c1O (stereo not drawn)	HCV inh 2.82µM, Marburg entry inh inconclusive, Vaccinia Venus inconclusive, HCMV antiviral -101.6, VACV mCherry inh inconclusive, LASV entry inh inconclusive
Cc1onc(-c2ccccc2[N+](=O)[O-])c1-c1ccccc1[N+](=O)[O-]	none (no result: HCV inh, Marburg entry inh, Vaccinia Venus, VACV mCherry inh, LASV entry inh)
O=C(Nc1ccccn1)c1c(O)c2cccc3c2n(c1=O)CCC3	Marburg entry inh inconclusive, LASV entry inh inconclusive (no result: VACV mCherry inh)
CCOc1ccccc1CNC(=O)Cn1nc(C)c2c(C)n(-c3ccc(C)cc3)nc2c1=O	HCV inh 2.8µM (no result: Marburg entry inh, Vaccinia Venus, HCMV antiviral, VACV mCherry inh, LASV entry inh)
CCC(=NCCN1CCOCC1)c1c(O)n(-c2ccccc2C)c(=O)[nH]c1=O	none
CCOC(=O)CSc1nc2sc(C)c(C)c2c(=O)[nH]1	none
CCc1ccc(NC(=O)CC2C(=O)N(c3cccc(C)c3)C(=O)N2Cc2ccco2)cc1 (stereo not drawn)	HCMV antiviral inconclusive (no result: HCV inh, Marburg entry inh)
COc1ccc(NC(=O)Cn2c(=O)n(CCCC(=O)NCc3ccccc3Cl)c(=O)c3ccccc32)c(OC)c1	Vaccinia Venus inconclusive (no result: HCV inh)
Cc1ccc(-n2nc3c(=O)n(C(C)C(=O)NCc4ccccc4Cl)nc(C)c3c2C)cc1 (stereo not drawn)	HCV inh inconclusive, HCMV antiviral -92 (no result: Marburg entry inh, Vaccinia Venus, VACV mCherry inh, LASV entry inh)
C=CCNC(=S)Nc1ccc(OC(F)F)c(Cl)c1	HCV inh 11µM, HCMV antiviral inconclusive, LASV entry inh inconclusive
CCOC(=O)c1sc(=S)n(-c2ccc(OC)cc2)c1C	none
Cc1ccc(O)c(CNc2cccc3cccnc23)c1	HCV inh inconclusive
COc1ccc(N2CCN(C(=O)COc3ccc4ccccc4c3)CC2)cc1	none (no result: VACV mCherry inh)
N[C@@H]1CCc2cc(O)c(O)cc2C1	none (no result: HCV inh, Vaccinia Venus, HCMV antiviral, VACV mCherry inh, LASV entry inh)
CC(=O)Nc1ccc(Cl)cc1C(=O)c1ccc[nH]1	none (no result: HCV inh, Marburg entry inh, LASV entry inh)
CCOC(=O)c1cc(-c2ccccc2)sc1NC(=O)C(C)OC(=O)c1cccnc1OCC (stereo not drawn)	HCV inh 3.55µM, Marburg entry inh inconclusive
COc1ccc(-c2noc(N3CCN(c4cccc(Cl)c4)CC3)n2)cc1OC	none (no result: HCV inh, Marburg entry inh)
Cc1cc(Nc2cccc(F)c2)n2nc(-c3ccco3)nc2n1	none (no result: HCV inh, Marburg entry inh)
CC(=O)OCC1=C(C(=O)O)N2C(=O)C(NC(=O)CSc3ccncc3)[C@@H]2SC1 (stereo partly drawn)	none (no result: HCV inh, Marburg entry inh, HCMV antiviral, LASV entry inh)
COC(=O)C1=C(CS(=O)(=O)c2ccccc2)NC(=O)NC1c1ccccc1 (stereo not drawn)	none (no result: Marburg entry inh, Vaccinia Venus, VACV mCherry inh, LASV entry inh)
Cc1ccc(NS(=O)(=O)c2cc([N+](=O)[O-])ccc2NNC(=S)Nc2cc(C)ccc2C)c(C)c1	HCV inh 11µM, Marburg entry inh inconclusive, HCMV antiviral -103, LASV entry inh 14µM

Source: PubChem BioAssay (National Center for Advancing Translational Sciences (NCATS))
